Each compound was assayed on Vero E6 infected with SARS-CoV-2 (assay: morphology score (similarity to uninfected cells); higher = more like uninfected cells). Settings: 24 h.
Work on CCCCN(CCCC)C(=O)CN1C[C@H](c2ccc3c(c2)OCO3)[C@@H](C(=O)O)[C@@H]1c1ccc(OC)cc1 [atrasentan] (10 µM) yielded a morphology score of 0.0179. In the case of C[C@@H]1C[C@H]2[C@@H]3CCC4=CC(=O)C=C[C@]4(C)[C@@]3(Cl)[C@@H](O)C[C@]2(C)[C@@]1(OC(=O)c1ccco1)C(=O)CCl (10 µM), the morphology score is reported as 0.481. O=C(NCc1cccc(O)c1)Nc1nc(-c2ccncc2)cs1 (10 µM) was tested, and the morphology score was 0.392. In the case of O=[N+]([O-])O[C@H]1CO[C@H]2[C@@H]1OC[C@H]2O[N+](=O)[O-] [isosorbide-dinitrate] (10 µM), the morphology score is reported as 0.0765. With CCOC(=O)N[C@@H]1CC[C@@H]2[C@@H](C1)C[C@H]1C(=O)O[C@H](C)[C@H]1[C@H]2/C=C/c1ccc(-c2cccc(F)c2)cn1 [vorapaxar] (10 µM) the morphology score was 0.209. Compound O=C(O)CNC(=O)c1nc(Cl)c2ccccc2c1O (10 µM) has a morphology score of 0.17. C#CCN(C)Cc1ccccc1 [pargyline] (10 µM) showed a morphology score of 0.0803. Work on C[C@H](N)C(=O)N[C@@]1(C(=O)O)C[C@@H](Sc2nnc[nH]2)[C@H]2[C@H](C(=O)O)[C@H]21 (10 µM) yielded a morphology score of -0.0396. CCOC(=O)[C@@](C)(N)Cc1ccc(O)c(O)c1 [methyldopate] (10 µM) gave a morphology score of 0.0423. For CN(C)CCC(c1ccccc1)c1ccccn1 (centres undefined) [pheniramine] (10 µM), the morphology score was -0.131. In the case of CN=c1nc(-c2ccccc2)n(-c2ccccc2)s1 (10 µM), the morphology score is reported as -0.0414. For COc1ccc(NS(=O)(=O)c2ccc(I)cc2)cc1N1CCN(C)CC1 (10 µM), the morphology score was 0.195. CO[C@H]1CC[C@H](N(c2cc(C3=CCCCC3)sc2C(=O)O)C(=O)[C@H]2CC[C@H](C)CC2)CC1 (10 µM) gave a morphology score of 0.155. For COc1ccc(-c2nc(N3CCOCC3)c3sc(CN(C)c4ncc(C(=O)NO)cn4)cc3n2)cn1 (10 µM), the morphology score was -0.449. In the case of O=[N+]([O-])c1cccc2c(Br)n[nH]c12 [3-bromo-7-nitroindazole] (10 µM), the morphology score is reported as 0.0979. O=C(Nc1ccc(F)cc1)N1CCc2ccccc2[C@@H]1c1ccc(C(F)(F)F)cc1 (10 µM) showed a morphology score of 0.195. Cc1cccc(C)c1NC(=O)CN1CCN(CCCC(c2ccc(F)cc2)c2ccc(F)cc2)CC1 [lidoflazine] (10 µM) was tested, and the morphology score was 0.34. CN1CCN(c2ncc(-c3cc(Cl)cc(Cl)c3Cl)c(N)n2)CC1 [sipatrigine] (10 µM) was tested, and the morphology score was 0.204. Compound Cc1ccc(S(N)(=O)=O)cc1 [para-toluenesulfonamide] (10 µM) has a morphology score of -0.0434. Work on CN(C(=O)c1c(O)c2ccccc2n(C)c1=O)c1ccccc1 [roquinimex] (10 µM) yielded a morphology score of 0.211. O=C1c2ccccc2-c2c(NCCc3ccccc3)c(=O)[nH]c3cccc1c23 (10 µM) gave a morphology score of -0.00844. N#CSc1cc(SC#N)c(N)nc1N (0.833333 µM) showed a morphology score of 0.125. For CCOC(=O)CNC(=O)[C@@H]1CCCN1C(=O)Cc1ccccc1 (10 µM), the morphology score was -0.0562. Nc1nc(/C(=C/CC(=O)O)C(=O)N[C@@H]2C(=O)N3C(C(=O)O)=CCS[C@H]23)cs1 [ceftibuten] (10 µM) gave a morphology score of 0.161. Work on COc1ccc2cc1Oc1ccc(cc1)C[C@H]1c3c(cc4c(c3Oc3cc5c(cc3OC)CCN(C)[C@@H]5C2)OCO4)CCN1C [cepharanthine] (10 µM) yielded a morphology score of 0.461. In the case of O=C(O)CCCc1ccc(N(CCCl)CCCl)cc1 [chlorambucil] (10 µM), the morphology score is reported as 0.143. With CC(C)Nc1nc2cc(Cl)c(Cl)cc2n1[C@H]1O[C@@H](CO)[C@H](O)[C@@H]1O [maribavir] (10 µM) the morphology score was -0.0681. COc1ccccc1Oc1c(NS(=O)(=O)c2ccc(C(C)(C)C)cc2)nc(-c2ncccn2)nc1OCCO [bosentan] (10 µM) gave a morphology score of 0.0268. With CCn1cnc2c(Nc3cccc(Cl)c3)nc(N[C@@H]3CCCC[C@@H]3N)nc21 (0.833333 µM) the morphology score was -0.35. NC(=O)c1cc([N+](=O)[O-])cc([N+](=O)[O-])c1 [nitromide] (10 µM) was tested, and the morphology score was 0.265. Compound CC1(C)CC(=O)c2c(C(F)(F)F)nn(-c3ccc(C(N)=O)c(N[C@H]4CC[C@H](O)CC4)c3)c2C1 (10 µM) has a morphology score of 0.196. For CC1(C)C(=O)N(CCN2CCC(C(=O)c3ccc(F)cc3)CC2)c2ccccc21 (10 µM), the morphology score was -0.158. Compound COC(=O)CC[C@@H]1N=C(c2ccccn2)c2cc(Br)ccc2-n2c(C)cnc21 [remimazolam] (10 µM) has a morphology score of 0.132. CCC(C)n1ncn(-c2ccc(N3CCN(c4ccc(OCC5COC(Cn6cncn6)(c6ccc(Cl)cc6Cl)O5)cc4)CC3)cc2)c1=O (centres undefined) [itraconazole] (10 µM) was tested, and the morphology score was 0.0302.

From the supplement of paper PMC13380429
